Results published in PubChem BioAssay (EPA / NIEHS).
Values joined by “and” are separate entries in the source; they are usually repeats but may differ in a detail not shown here. Equal entries are not always repeated. Where a structure was tested more than once in an assay, its records may differ in their call. Active and inactive are the calls of the source. The calls were made as follows: active = hit-call score of the fitted dose curve at least 0.9, where 1 is the maximum; inconclusive = response in the unintended direction; inactive = score below 0.9.

Test: Tanguay_ZF_120hpf_MORT_legacy: (Legacy) Oregon State University Tanguay Lab 120 Hour Post-fertilization zebrafish Assay for Mortality (AID 2283633)
Protocol: Tanguay_ZF_120hpf_legacy is a whole embryo, multiplexed endpoint assay using zebrafish larvae exposed for 120 hours post fertilization on a 96-well plate.Tanguay_ZF_120hpf_MORT_legacy is one of one assay component(s) measured or calculated from the Tanguay_ZF_120hpf_legacy assay. It is designed to make measurements of embryonic mortality as detected with brightfield microscopy of developing zebrafish embryos.Data from the assay component Tanguay_ZF_120hpf_MORT_legacy was analyzed into 1 assay endpoints. This assay endpoint, Tanguay_ZF_120hpf_MORT_legacy, was analyzed in the positive analysis fitting direction relative to DMSO as the negative control and baseline of activity. Using a type of viability reporter, gain-of-signal activity can be used to understand changes in developmentals as they relate to the whole embryo. To generalize the intended target to other relatable targets, this assay endpoint is annotated to the embryonic mortality intended target family, where the subfamily is embryonic mortality.
Zebrafish husbandry: Tropical 5D wild-type adult zebrafish were housed in at an approximate density of 1000 per 100 gallon tank at the Sinnhuber Aquatic Research Laboratory, Oregon State University, Corvallis, OR. Each tank was kept at standard laboratory conditions of 28C on a 14-h light/10-h dark photoperiod in fish water consisting of reverse osmosis water supplemented with a commercially available salt (Instant Ocean). Spawning funnels were placed into the tanks the night prior, and embryos were collected and staged. To increase bioavailability, the chorion was enzymatically removed using pronase (63.6mg/ml, >/= 3.5U/mg, Sigma-Aldrich: P5147) at 4 hours post fertilization (hpf) using a custom automated dechorionator.Chemical exposures: Six hpf dechorionated embryos were placed 1 embryo per well in a 96-well plate prefilled with 90 ul of EM using automated embryo placement systems (AEPS). Ten microliters of each row of dilution plate 2 was added to 2 exposure plates. The final DMSO concentration used was 0.64% (vol/vol). Thirty-two embryos were also exposed to 5uM trimethyltin chloride (positive control). Plates were sealed to prevent evaporation and foil covered to reduce light exposure and kept in a 28C incubator. Embryos were statically exposed until 120 hpf. At 24 hpf, embryos were assessed for photomotor response using a custom photomotor response analysis tool (PRAT) and for developmental toxicity endpoints (MO24: mortality at 24 hpf, DP: developmental progression, SM: spontaneous movement, and NC: notochord distortion). At 120 hpf, locomotor activity was measured using Viewpoint Zebralab and assessed for 18 endpoints. Zebrafish acquisition and analysis program (ZAAP), a custom program designed to inventory, acquire, and manage zebrafish data, was used to collect developmental endpoints as either present or absent (i.e., binary responses were recorded). If mortality occurred for an embryo (at either 24 or 120 hpf), the non-mortality endpoints were not measured.

Row | SMILES | outcome | AC50
1 | C=CCC1=C(C)[C@@H](OC(=O)[C@@H]2[C@@H](C=C(C)C)C2(C)C)CC1=O | inactive | –
2 | CN(C)C(=S)SSC(=S)N(C)C | inactive | –
3 | Fc1ccc(Oc2ccnc3cc(Cl)cc(Cl)c23)cc1 | inactive | –
4 | CCNc1nc(Cl)nc(NCC)n1 | inactive | –
5 | CO/C=C(/C(=O)OC)c1ccccc1Oc1cc(Oc2ccccc2C#N)ncn1 | inactive | 7.48 µM (active) and 1.44 µM (active)
6 | CCc1nn(C)c(C(=O)NCc2ccc(C(C)(C)C)cc2)c1Cl | inactive | –
7 | CNC(=O)ON=CC(C)(C)SC | inactive | –
8 | N#CC(CCc1ccc(Cl)cc1)(Cn1cncn1)c1ccccc1 (stereo not given) | inactive | –
9 | CCCCNC(=O)n1c(NC(=O)OC)nc2ccccc21 | inactive | –
10 | CCON=C(CC)C1=C(O)CC(c2c(C)cc(C)cc2C)CC1=O (stereo not given) | inactive | –
11 | CCOP(=S)(OCC)SCn1c(=O)oc2cc(Cl)ccc21 | inactive | –
12 | CC(C)(C)c1ccc(CSc2cnn(C(C)(C)C)c(=O)c2Cl)cc1 | – | 25.1 µM (active)
13 | CCCCNC(=O)OCC#CI | – | 24 µM (active)
14 | Cc1ccc(-c2c(Cl)nc(C#N)n2S(=O)(=O)N(C)C)cc1 | – | 1.55 µM (active)
15 | O=C(O)c1nc(Cl)ccc1Cl | inactive | –
16 | CCOC(=O)CC(SP(=S)(OC)OC)C(=O)OCC (stereo not given) | inactive | –
17 | COC(=O)N(OC)c1ccccc1COc1ccn(-c2ccc(Cl)cc2)n1 | – | 0.367 µM (active)
18 | COC(=O)C=C(C)OP(=O)(OC)OC | inactive | –
19 | CCCN(CCC)c1c([N+](=O)[O-])cc(S(N)(=O)=O)cc1[N+](=O)[O-] | inactive | –
20 | CCNc1nc(Cl)nc(NC(C)C)n1 | inactive | –

Row | SMILES | outcome | AC50
21 | CC1COC(Cn2cncn2)(c2ccc(Oc3ccc(Cl)cc3)cc2Cl)O1 (stereo not given) | inactive | –
22 | CCCCOC(=O)c1ccccc1C(=O)OCCCC | inactive | –
23 | O=C(Nc1ccccc1)Nc1ccnc(Cl)c1 | inactive | –
24 | C=CCC1=C(C)C(OC(=O)C2C(C=C(C)C)C2(C)C)CC1=O (stereo not given) | inactive | –
25 | Cc1cc(Cl)ccc1OCC(=O)O | inactive | –
26 | COP(=S)(OC)Oc1nc(Cl)c(Cl)cc1Cl | inactive | –
27 | CCCCC(CC)COC(=O)c1ccccc1C(=O)OCC(CC)CCCC (stereo not given) | inactive | –
28 | Oc1ccccc1-c1ccccc1 | inactive | –
29 | CC(Oc1ccc(Cl)cc1Cl)C(=O)O (stereo not given) | inactive | –
30 | CCOC(=O)C(Cl)Cc1cc(-n2nc(C)n(C(F)F)c2=O)c(F)cc1Cl (stereo not given) | inactive | –
31 | CNC(=S)S | inactive | –
32 | COc1ccc(C(c2ccc(OC)cc2)C(Cl)(Cl)Cl)cc1 | inactive | –
33 | C#CCOS(=O)OC1CCCCC1Oc1ccc(C(C)(C)C)cc1 (stereo not given) | inactive | –
34 | CS/C(C)=N/OC(=O)N(C)SN(C)C(=O)O/N=C(\C)SC | inactive | –
35 | OC(c1ccc(Cl)cc1)(c1cncnc1)c1ccccc1Cl (stereo not given) | inactive | –
36 | CC(C)Oc1cc(-n2nc(C(C)(C)C)oc2=O)c(Cl)cc1Cl | inactive | –
37 | CC1=C(C(=O)Nc2ccccc2)SCCO1 | – | 40.4 µM (active)
38 | CCCC1COC(Cn2cncn2)(c2ccc(Cl)cc2Cl)O1 (stereo not given) | inactive | –
39 | COC(=O)C(C)Oc1ccc(Oc2ccc(Cl)cc2Cl)cc1 (stereo not given) | inactive | –
